# TNAP act DEA = activates human TNAP at intermediate phosphate acceptor concentration. P05186. purified TNAP, CDP-star luminescence, 100 mM DEA, 30 min; hits give high values; scale: 0 levamisole-inhibited, 1 vehicle-only enzyme. activation factor at 20 µM. 64,000 tested, under 10 active. AID 813;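 active = activation factor of at least 2 at 20 µM, relative to controls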
# Hsp90 inh = displaces geldanamycin probe from tumor Hsp90; NCI-N417 lysate Hsp90, Cy3B-geldanamycin FP displacement; inhibition, % at 30 µM; 64,000 tested, 0.35% active; AID 429;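 active = inhibition above 50%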
# SK-BR-3 tox 24h = SK-BR-3 proliferation inhibitors; SK-BR-3 viability, CellTiter-Glo ATP luminescence, 24 h; hits give low values; 41,000 tested, 0.47% active; AID 847; viability, % at 10 µM;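 active = viability at or below the median of all test compounds minus 3 SD, in both replicates if run twice, cut at about 45% in these data; inconclusive = duplicate replicates that disagree with each other; inactive = viability above that cutoff in every replicate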
# Her2 expr inh = lowers expression of human Her2 kinase. SKBR-3 HER2 protein level, AlphaScreen, 18-24 h; hits give low values. 65,000 tested, 0.69% active. HER2 level % of control, % at 10 µM. P04626;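 active = HER2 level under 5% of the carrier-only control; inconclusive = no clear call, values can overlap the other calls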;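 note: lower value means stronger loss of Her2 protein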
# BAP1 inh = blocks human BAP1 ubiquitin-AMC hydrolysis. recombinant BAP1, Ub-AMC hydrolysis fluorescence kinetic; hits give low values. Q92560. activity remaining (% of control), % at 20 µM. 72,000 tested, 0.48% active;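 active = activity remaining at or below 50% of control, provided the compound also passes the data quality filters; inactive = the rest, including low values that fail the filters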
# S1P1 ag-PAM = activates or potentiates agonism at human S1P1 receptor. P21453. S1P1 CRE-bla cells, forskolin, beta-lactamase FRET, potentiator mode; S1P1 agonist co-added at EC20, 2 nM; 100% = saturating reference agonist, 0% = basal. activation, % at 9.5 µM. 56,000 tested, 0.57% active. AID 449;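 active = activation above a cutoff set at the mean activation of all tested compounds plus 3 SD, cut at about 54% in these data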;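 note: forskolin at 4 µM as EC80 and the EC20 agonist is SEW2871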
# BAP1 inh confirm = BAP1 (human) enzyme inhibition, confirmed | shares compounds with BAP1 inh | purified BAP1, Ub-ethyl ester hydrolysis, HPLC; hits give low values | % of control activity, % at 20 µM | 310 tested, 8% active | AID 753;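 active = percent of control activity at or below 60%; inconclusive = HPLC trace unusable from injection failure or solvent front hiding peaks; inactive = the rest, plus ubiquitin peak ratio over a set limit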
# Hits are given with their value; i = inactive; ? = inconclusive; nt = no result shown. Rows were chosen to be rich in hits. Some 1.9% of all compounds tested hit in one or more screens of this group.
SMILES,TNAP act DEA,Hsp90 inh,SK-BR-3 tox 24h,Her2 expr inh,BAP1 inh,S1P1 ag-PAM,BAP1 inh confirm
CCOC(=O)c1c(NC(=O)CSc2nnc(CNc3ccc(F)cc3)o2)sc(C)c1C,i,i,nt,i,43,i,?
O=S(=O)(NC1CCCCC1NCc1ccco1)c1ccccc1 (stereo unspecified),i,i,i,i,i,i,nt
COc1cc(NS(=O)(=O)c2cccc([N+](=O)[O-])c2)c2ncccc2c1,nt,i,nt,nt,nt,nt,nt
CCOC(=O)C1Cn2c(nc3c(c2=O)C2(CCCC2)Cc2ccccc2-3)S1 (stereo unspecified),i,i,i,i,23,nt,i
Cc1oc2c(O)c(O)ccc2c(=O)c1-c1cnn(-c2ccccc2)c1,i,nt,i,i,nt,nt,nt
CCOC(=O)COc1nc(C)c(Br)c(OC)n1,i,i,i,i,50,i,i
COc1ccccc1NC(=O)Nc1c(C)n(C)n(-c2ccccc2)c1=O,i,i,i,i,42,i,i
c1ccc(-c2nnc3sc(-c4csc5c4CCCC5)nn23)cc1,i,i,i,i,43,i,59
